Here are results for nine molecules from PubChem BioAssay (NCI).

Assay [1] is described as follows: NCI Yeast Anticancer Drug Screen. Data for the rad50 strain (AID 155).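 Further: 0% = growth of vehicle-only cultures of the same strain.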 The following applies: S. cerevisiae rad50 strain growth inhibition, hits give high values. The procedure, abridged:
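Readout: growth inhibition relative to vehicle-treated cultures. Compound exposure was carried out in a genetically defined yeast strain deficient in DNA damage repair.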

The nature of assay [2]: NCI Yeast Anticancer Drug Screen. Data for the mec2-1 strain (AID 157). The note with it: S. cerevisiae mec2-1 strain, hits give high values. The method, boiled down:
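Mutant yeast (mec2-1) grown with compound; growth inhibition relative to vehicle control reported.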

Assay [3] can be described thus: NCI Yeast Anticancer Drug Screen. Data for the sgs1 mgt1 strain (AID 161).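 Further: 0% = growth of cultures given vehicle only.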 The note with it: S. cerevisiae sgs1 mgt1 strain, hits give high values. The procedure, abridged: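 Growth of a repair-deficient yeast mutant was monitored after compound treatment and expressed as inhibition relative to vehicle-treated cultures.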
Assay [4] is described as follows: NCI Yeast Anticancer Drug Screen. Data for the cln2 rad14 strain (AID 165).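 Further: 0% = growth equal to vehicle treated cultures.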 The note with it: S. cerevisiae cln2 rad14 strain, hits give high values. The procedure, abridged:
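Readout is yeast growth inhibition versus vehicle-treated controls, using a strain with cln2 and rad14 alterations exposed to compound.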

Assay [5] is described as follows: NCI Yeast Anticancer Drug Screen. Data for the bub3 strain (AID 167). The following applies: S. cerevisiae bub3 mutant strain, hits give high values. The method, boiled down: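 Readout: yeast growth inhibition, expressed relative to vehicle-only wells. The test organism is a mutant strain from a panel with lesions in DNA repair or checkpoint genes.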
The nature of assay [6]: NCI Yeast Anticancer Drug Screen. Data for the mlh1 rad18 strain (AID 175). The following applies: S. cerevisiae mlh1 rad18 strain growth inhibition, hits give high values. The procedure, abridged:
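Genetically defined yeast (DNA repair-deficient) exposed to compounds; growth inhibition determined relative to vehicle.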

Where [7] appears, read: at 5.0 µM (retest, dose inferred, filed as 0.5).
The mark [8] stands for this setting: at 50.0 µM (retest, dose inferred, filed as 5.0).

Compounds without any hit were thinned out: in the full panel of roughly 79,000, 15% have a hit. Unmarked numbers belong to inactive results. The source made the active and inactive calls. No stated cut-off is given here; in the data, active means growth inhibition above about 70%; inactive means the rest.

Regarding `Cc1ccc(S(=O)(=O)NC(=O)CC2CCCCC2)cc1`, the growth inhibition in assay [1] (setting [7]) was 14%; in assay [1] (setting [8]), 89% (active); in assay [1] (at 50.0 µM), 91.2% (active); in assay [2] (setting [7]) it was 9%; in assay [2] (setting [8]) it was 93% (active); in assay [2] (at 50.0 µM), 76.5% (active). Moreover, the growth inhibition in assay [3] (setting [7]) was -9%; in assay [3] (setting [8]) it was 94% (active); in assay [3] (at 50.0 µM), 79.1% (active); in assay [4] (setting [7]) it was -4%; in assay [4] (setting [8]), 91% (active); in assay [4] (at 50.0 µM), 76.7% (active). For the same molecule, the growth inhibition in assay [5] (setting [7]) is 17%; in assay [5] (setting [8]), 94% (active); in assay [5] (at 50.0 µM), 79% (active); in assay [6] (setting [7]) it was 22%; in assay [6] (setting [8]) it was 96% (active); in assay [6] (at 50.0 µM) it was 91.5% (active).
Consider `O=C1CC(=S)NC(=S)N1`, for which the growth inhibition in assay [1] (setting [7]) is -2%; in assay [1] (setting [8]), -6%; in assay [1] (at 50.0 µM), 12.8%; in assay [2] (setting [7]), 0%; in assay [2] (setting [8]), -1%; in assay [2] (at 50.0 µM), -1.7%. The growth inhibition in assay [3] (setting [7]) was -1%; in assay [3] (setting [8]), -2%; in assay [3] (at 50.0 µM) it was -15%; in assay [4] (setting [7]), -5%; in assay [4] (setting [8]), -6%; in assay [4] (at 50.0 µM), -26%. In addition, the growth inhibition is -2% in assay [5] (setting [7]); -8% in assay [5] (setting [8]); -10.4% in assay [5] (at 50.0 µM); -3% in assay [6] (setting [7]); -5% in assay [6] (setting [8]); 40.2% in assay [6] (at 50.0 µM).
On to `CCOC(=O)CNC(=O)Sc1ccc(C(C)(C)C)cc1C`, for which the growth inhibition in assay [1] (setting [7]) was 17%; in assay [1] (setting [8]) it was 32%; in assay [1] (at 50.0 µM), 0.05%; in assay [2] (setting [7]), 22%; in assay [2] (setting [8]) it was 74% (active); in assay [2] (at 50.0 µM), 19.8%. In addition, the growth inhibition is 17% in assay [3] (setting [7]); 60% in assay [3] (setting [8]); 82% (active) in assay [3] (at 50.0 µM); 19% in assay [4] (setting [7]); 84% (active) in assay [4] (setting [8]); 75.7% (active) in assay [4] (at 50.0 µM). Besides, the growth inhibition in assay [5] (setting [7]) was 14%; in assay [5] (setting [8]) it was 92% (active); in assay [5] (at 50.0 µM), 69.7%; in assay [6] (setting [7]) it was 29%; in assay [6] (setting [8]), 50%; in assay [6] (at 50.0 µM) it was 26.7%.
Take `CCCCN(CCCC)Cc1ccc(NC(C(=O)c2ccccc2)c2ccccc2)cc1` (configuration not stated): the growth inhibition in assay [1] (setting [7]) is -5%; in assay [1] (setting [8]) it was 46%; in assay [1] (at 50.0 µM) it was 85.8% (active); in assay [2] (setting [7]), 25%; in assay [2] (setting [8]), 49%; in assay [2] (at 50.0 µM) it was 82.2% (active). The growth inhibition in assay [3] (setting [7]) is 5%; in assay [3] (setting [8]), 86% (active); in assay [3] (at 50.0 µM), 93.8% (active); in assay [4] (setting [7]), -1%; in assay [4] (setting [8]), 34%; in assay [4] (at 50.0 µM), 97.2% (active). For the same molecule, the growth inhibition in assay [5] (setting [7]) was 0%; in assay [5] (setting [8]) it was 52%; in assay [5] (at 50.0 µM) it was 90.5% (active); in assay [6] (setting [7]), 22%; in assay [6] (setting [8]) it was 72% (active); in assay [6] (at 50.0 µM) it was 98.7% (active).
Regarding `Nc1ccc(S(=O)(=O)O)c2cccc(S(=O)(=O)O)c12`, the growth inhibition in assay [1] (setting [7]) was -2%; in assay [1] (setting [8]) it was -2%; in assay [1] (at 50.0 µM) it was 3.45%; in assay [2] (setting [7]) it was -2%; in assay [2] (setting [8]) it was 0%; in assay [2] (at 50.0 µM), 7.4%. Moreover, the growth inhibition in assay [3] (setting [7]) is -2%; in assay [3] (setting [8]), 0%; in assay [3] (at 50.0 µM), 31.5%; in assay [4] (setting [7]), -1%; in assay [4] (setting [8]) it was -7%; in assay [4] (at 50.0 µM) it was 71.9% (active). For the same molecule, the growth inhibition in assay [5] (setting [7]) is 0%; in assay [5] (setting [8]), 2%; in assay [5] (at 50.0 µM), 27.2%; in assay [6] (setting [7]), -1%; in assay [6] (setting [8]), -2%; in assay [6] (at 50.0 µM), -12.9%.
As to `CC(CO)(Nc1ccc([N+](=O)[O-])cc1[N+](=O)[O-])C(=O)O` (configuration not stated), the growth inhibition was 21% in assay [1] (setting [7]); 99% (active) in assay [1] (setting [8]); 97.1% (active) in assay [1] (at 50.0 µM); 14% in assay [2] (setting [7]); 99% (active) in assay [2] (setting [8]); 99% (active) in assay [2] (at 50.0 µM). The growth inhibition was 10% in assay [3] (setting [7]); -22% in assay [3] (setting [8]); 98.1% (active) in assay [3] (at 50.0 µM); 1% in assay [4] (setting [7]); 99% (active) in assay [4] (setting [8]); 70.1% (active) in assay [4] (at 50.0 µM). In addition, the growth inhibition in assay [5] (setting [7]) was 1%; in assay [5] (setting [8]) it was 99% (active); in assay [5] (at 50.0 µM) it was 95% (active); in assay [6] (setting [7]) it was 6%; in assay [6] (setting [8]), 99% (active); in assay [6] (at 50.0 µM), 97.5% (active).
Regarding `COc1cc(C(=O)NC(CCC(=O)O)C(=O)O)ccc1N(C)Cc1cnc2nc(N)nc(N)c2n1` (configuration not stated), the growth inhibition in assay [1] (setting [7]) was -4%; in assay [1] (setting [8]) it was 66%; in assay [1] (at 50.0 µM), 89.8% (active); in assay [2] (setting [7]) it was -3%; in assay [2] (setting [8]), 93% (active); in assay [2] (at 50.0 µM), 97.2% (active). Further, the growth inhibition in assay [3] (setting [7]) is -7%; in assay [3] (setting [8]), 44%; in assay [3] (at 50.0 µM) it was 83.8% (active); in assay [4] (setting [7]), 2%; in assay [4] (setting [8]) it was -10%; in assay [4] (at 50.0 µM) it was -21.4%. The growth inhibition in assay [5] (setting [7]) was -6%; in assay [5] (setting [8]), -6%; in assay [5] (at 50.0 µM), 40.4%; in assay [6] (setting [7]), -51%; in assay [6] (setting [8]), 29%; in assay [6] (at 50.0 µM) it was 74.1% (active).
As to `NNC(=O)c1c(SCc2ccccc2)nc2c3ccccc3ccn12`, the growth inhibition in assay [1] (setting [7]) was 40%; in assay [1] (setting [8]), 93% (active); in assay [1] (at 50.0 µM) it was 51.5%; in assay [2] (setting [7]), 22%; in assay [2] (setting [8]) it was 83% (active); in assay [2] (at 50.0 µM), 35%. The growth inhibition is 42% in assay [3] (setting [7]); 90% (active) in assay [3] (setting [8]); 52.6% in assay [3] (at 50.0 µM); 24% in assay [4] (setting [7]); 87% (active) in assay [4] (setting [8]); 38.8% in assay [4] (at 50.0 µM). In addition, the growth inhibition is 33% in assay [5] (setting [7]); 69% in assay [5] (setting [8]); 39.1% in assay [5] (at 50.0 µM); 33% in assay [6] (setting [7]); 93% (active) in assay [6] (setting [8]); 81.3% (active) in assay [6] (at 50.0 µM).
Turning to `CC(=O)Nc1ccc2c(c1)C(=O)c1cccc(F)c1-2`, the growth inhibition is 6% in assay [1] (setting [7]); 93% (active) in assay [1] (setting [8]); 90% (active) in assay [1] (at 50.0 µM); -2% in assay [2] (setting [7]); 54% in assay [2] (setting [8]); 25.8% in assay [2] (at 50.0 µM). For the same molecule, the growth inhibition in assay [3] (setting [7]) is -4%; in assay [3] (setting [8]) it was 69%; in assay [3] (at 50.0 µM), 51.2%; in assay [4] (setting [7]), -2%; in assay [4] (setting [8]), 38%; in assay [4] (at 50.0 µM) it was 12%. The growth inhibition in assay [5] (setting [7]) was 1%; in assay [5] (setting [8]), 17%; in assay [5] (at 50.0 µM), 12.2%; in assay [6] (setting [7]) it was 3%; in assay [6] (setting [8]) it was 82% (active); in assay [6] (at 50.0 µM), 45.9%.
